Results from PubChem BioAssay (NCI).
Compounds without any hit were thinned out: in the full panel of roughly 83,000, 20% have a hit.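 Method: cells in 96-well plates; compound added at one concentration; 48 h incubation; percent growth measured; values under 10 scored active.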 Unmarked numbers belong to inactive results. Activity calls are given as the source filed them.

Legend:
Assay in all cases: NCI-60 one-dose screen, 48 h (100 = growth as untreated, 0 = no growth, -100 = all killed)
Details in all cases: 10 µM unless noted
SR leukemia = tested on: SR leukemia
RPMI-8226 leukemia = tested on: RPMI-8226 leukemia
OVCAR-8 ovarian = tested on: OVCAR-8 ovarian
OVCAR-5 ovarian = tested on: OVCAR-5 ovarian
OVCAR-4 ovarian = tested on: OVCAR-4 ovarian
SK-OV-3 ovarian = tested on: SK-OV-3 ovarian
IGROV1 ovarian = tested on: IGROV1 ovarian
OVCAR-3 ovarian = tested on: OVCAR-3 ovarian
HS 578T breast = tested on: HS 578T breast
NCI/ADR-RES ovarian = tested on: NCI/ADR-RES ovarian

SMILES	growth (SR leukemia)	growth (RPMI-8226 leukemia)	growth (OVCAR-8 ovarian)	growth (OVCAR-5 ovarian)	growth (OVCAR-4 ovarian)	growth (SK-OV-3 ovarian)	growth (IGROV1 ovarian)	growth (OVCAR-3 ovarian)	growth (HS 578T breast)	growth (NCI/ADR-RES ovarian)
Cc1ccc(-n2cc(-c3ccccc3)c3c2N=NN2CCN=C32)cc1	86%	93.4%	107%	101%	97.2%	104%	88.5%	106%	100%	102%
CCCN1[C@@H]2CC[C@H]1/C(=C\c1ccc(OC)c(OC)c1)C(=O)/C2=C/c1ccc(OC)c(OC)c1	26.8%	9.06% (active)	35.5%	78.2%	46%	66.2%	56.8%	56.9%	54.2%	42%
Clc1ccc(-c2ccc(CNCC3CCNCC3)o2)c(-c2ccccc2)c1	-60.9% (active)	-54.4% (active)	-66.9% (active)	–	-38.2% (active)	45.4%	-64% (active)	-79.9% (active)	-49.8% (active)	-32.5% (active)
Cc1ccc(C(=O)/C(=C\c2ccc([N+](=O)[O-])cc2)S(=O)Cc2ccc(Cl)cc2)cc1 (stereo not given)	6.07% (active)	-28.1% (active)	25.6%	–	58.9%	106%	1.23% (active)	22.4%	36.9%	30.5%
O=C1c2cccc3c(-c4ccc5c(c4)ncn5C4CCCCC4)ccc(c23)C(=O)N1c1nc2ccccc2s1	81%	75.6%	98%	–	79.1%	95%	92.3%	89.8%	92.9%	91.3%
CNC(=O)c1cncc(Cn2nc(C)c(NC(=O)c3ccc(COc4ccc(C(F)(F)F)cc4C)cc3)c2C)c1	25%	42.7%	55%	–	43.5%	76.7%	62.7%	41%	92.7%	96.4%
O=C1OC(Cc2ccccc2)C1c1ccccc1 (stereo not given)	104%	109%	100%	–	109%	121%	101%	110%	107%	105%
O=C(Cc1ccccc1)NNc1nc(Cl)nc(N2CCN(C(c3ccccc3)c3ccccc3)CC2)n1	10.7%	101%	91.8%	–	106%	105%	64.5%	101%	98.9%	102%
CCCCNC(=O)Oc1ccc(/C(=C(\C)c2ccccc2)c2ccc(OCCN3CCCCC3)cc2)cc1	0.363% (active)	42.7%	71.9%	–	75.4%	71.6%	76.9%	64.7%	56.9%	63.1%
COc1cc(C2=C(c3cn(C)c4ccccc34)COC2=O)cc(OC)c1OC	8.24% (active)	15.2%	24.8%	–	21.4%	28.3%	11.1%	-13.8% (active)	-6.29% (active)	13%
O=C(Nc1cccc(C2=NCCN2)c1)c1ccc(-c2ccc(C(=O)Nc3cccc(C4=NCCN4)c3)cc2)cc1	72.4%	24.8%	80.7%	–	96.6%	111%	88.7%	121%	97.6%	104%
COc1ccc(/C=C/c2nc(Nc3ccc(S(=O)(=O)Nc4nc(C)cc(C)n4)cc3)c3ccccc3n2)cc1	49.5%	62.3%	66.1%	–	77.2%	90.9%	90.8%	79.6%	83.1%	73.1%
COc1ccc(-c2nc([C@@H](C)Sc3nc(N)cc(N)n3)c(C)s2)cc1OCCN1CCOCC1	97.5%	70.3%	95.8%	121%	–	131%	123%	102%	94.2%	101%
O=S(=O)(NCCCNc1nccc(-c2c(-c3cccc(F)c3)nc3sccn23)n1)c1cccc(F)c1	64.9%	28%	18.4%	–	26.8%	66%	18.9%	50.7%	63.7%	17.6%
CCOC(=O)CC1CSC(N/N=C/c2ccc(-n3cccn3)cc2)=N1 (stereo not given)	98.3%	99.1%	97.8%	–	109%	111%	114%	110%	97.8%	101%
O=C(c1nnc(Nc2ccccc2Br)o1)c1c[nH]c2ccccc12	103%	93.6%	94.9%	–	106%	83%	72.6%	97.2%	104%	102%
Cc1ccc(/C=N/NC(=O)CSc2nc3ccccc3c(=O)n2Cc2ccc(S(N)(=O)=O)cc2)cc1	49.4%	95.1%	93.6%	95.6%	–	103%	96.2%	79.6%	88.5%	96.8%
Cc1ccc(S(=O)(=O)Nn2c3c(cc(-c4nc5ccccc5s4)c2=O)CCCCCC3)cc1	97.8%	97.8%	92.3%	–	98.5%	104%	95.3%	102%	91.7%	95.8%
Cc1nn(-c2ccccc2)c(Cl)c1/C=C/C(=O)c1ccc(F)cc1	4.28% (active)	-15.6% (active)	86.4%	–	93.1%	110%	104%	102%	114%	93.2%
C=C(C)[C@@H]1CC[C@]2(C(=O)N3CCN(C)CC3)CC[C@]3(C)[C@H](CC[C@@H]4[C@@]5(C)C/C(=C/c6cccnc6)C(=O)C(C)(C)[C@@H]5CC[C@]43C)[C@@H]12	19.9%	21.2%	56.2%	–	49.2%	83.8%	96%	57.5%	76.4%	64.2%
COc1ccc(C(C)=O)c(OC)c1	119%	100%	109%	90.2%	–	105%	127%	117%	113%	108%
C=C1C(=O)O[C@H]2[C@H]1CC/C(C(=O)NCCCCCNC(=O)/C1=C/CC[C@@]3(C)O[C@H]3[C@H]3OC(=O)C(=C)[C@@H]3CC1)=C\CC[C@@]1(C)O[C@@H]21	83.6%	95.5%	103%	–	116%	120%	101%	103%	104%	103%
